Hits are enriched below; roughly 1.9% of the tested compounds scored in any of these assays.
LYPLA2 inh = LYPLA2 (human) inhibition in PME1 counter-screen; recombinant LYPLA2, FP-Rh probe fluorescence polarization; 320,000 tested, 0.38% active; O95372; inhibition, % at 5.9 µM;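 active means inhibition above the screen-wide mean plus 3 SD, limit set per campaign, cut at about 26% in these data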;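 further: 0% = LYPLA2 with DMSO and 100% = wells lacking LYPLA2 enzyme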
Fam108B inh = counter-screen for RBBP9 inhibitors: inhibitors of mouse Fam108B | recombinant Fam108B, FP-Rh probe fluorescence polarization | 300,000 tested, 0.33% active | AID 1947 | inhibition, % at 9.51 µM;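 active means inhibition above the screen mean inhibition plus 3 SD, computed separately per campaign, cut at about 18% in these data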;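 further: inhibitors lower polarization as less probe binds the enzyme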
GSTO1 counter = counter-screen for RBBP9 inhibitors: inhibitors of human GSTO1 | AID 1974 | recombinant GSTO1, activity-based probe fluorescence polarization | 300,000 tested, 1.1% active | P78417 | inhibition, % at 5.96 µM;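 active means inhibition above the campaign mean inhibition plus 3 SD, cut at about 35% in these data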;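 further: 0% = GSTO1-1 with DMSO and 100% = wells lacking GSTO1-1 enzyme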
LYPLA1 inh = blocks human lysophospholipase 1, a PME1 counter-screen. AID 2174. 320,000 tested, 0.16% active. O75608. inhibition, % at 5.9 µM. recombinant LYPLA1, FP-Rh probe fluorescence polarization;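 active means inhibition above the mean of all tested compounds plus 3 SD, set per campaign, cut at about 14% in these data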;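 further: inhibitors block serine hydrolase probe labeling of LYPLA1 so polarization falls; 0% = enzyme with DMSO and 100% = wells lacking LYPLA1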
Target sequence (O75608 whole entry, looked up): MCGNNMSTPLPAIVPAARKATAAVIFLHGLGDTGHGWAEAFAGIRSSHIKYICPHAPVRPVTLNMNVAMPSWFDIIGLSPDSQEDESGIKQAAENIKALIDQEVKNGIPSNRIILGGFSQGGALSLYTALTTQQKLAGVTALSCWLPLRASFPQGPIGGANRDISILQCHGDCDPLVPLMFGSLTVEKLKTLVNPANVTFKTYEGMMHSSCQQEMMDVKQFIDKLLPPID
PME-1 inh = PME-1 (human) inhibition; Q9Y570; 320,000 tested, 0.53% active; recombinant PME-1, FP-Rh probe fluorescence polarization; inhibition, % at 5.9 µM;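 active means inhibition above the campaign mean of all compounds plus 3 SD, cut at about 26% in these data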;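 further: competitive labeling of PME-1 active site by serine hydrolase directed probe; 0% = PME-1 with DMSO and 100% = wells lacking PME-1 enzyme; inhibitors block probe labeling so polarization falls and inhibition rises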
Target sequence (Q9Y570 whole entry, looked up): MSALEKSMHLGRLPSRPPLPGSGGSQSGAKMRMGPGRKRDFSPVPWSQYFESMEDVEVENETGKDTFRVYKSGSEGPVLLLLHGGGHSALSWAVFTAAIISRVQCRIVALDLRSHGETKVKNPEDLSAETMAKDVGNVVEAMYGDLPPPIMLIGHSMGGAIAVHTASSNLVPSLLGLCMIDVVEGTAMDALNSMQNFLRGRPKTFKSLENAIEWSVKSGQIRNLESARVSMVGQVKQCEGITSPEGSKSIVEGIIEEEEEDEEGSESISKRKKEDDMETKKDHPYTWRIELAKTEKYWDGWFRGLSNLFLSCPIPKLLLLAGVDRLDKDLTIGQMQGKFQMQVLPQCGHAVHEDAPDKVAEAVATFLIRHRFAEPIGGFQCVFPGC
PREPL inhibitor = inhibits the human prolyl oligopeptidase-like enzyme; Q4J6C6; recombinant PREPL, fluorescence polarization activity-based probe; inhibition, % at 5.96 µM; 320,000 tested, 0.68% active; AID 2751;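 further: 0% = enzyme with DMSO and 100% = wells lacking enzyme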
PREPL inh cf = confirmation of human PREPL enzyme inhibitors; 2,000 tested, 67% active; recombinant PREPL, fluorescence polarization activity probe; shares compounds with PREPL inhibitor; AID 2803; inhibition, % at 5.96 µM;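 further: 0% = protein with DMSO and 100% = wells lacking protein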
The depositor's hits bear a star; . = not tested or not shown. Unless noted, no stated cut-off is given here; in the data, active means inhibition above about 43%; inactive means the rest.

SMILES	LYPLA2 inh	Fam108B inh	GSTO1 counter	LYPLA1 inh	PME-1 inh	PREPL inhibitor	PREPL inh cf
CCC[C@@H](CN1CCC[C@H]1CN1C(N)=NC[C@H]1CC(C)C)N1C[C@@H]([C@H](C)CC)N(CCCC2CCCC2)C1=N	.	.	.	.	.	46*	45*
CCOC(=O)C1(CCOC)CCN(C2C3CC4CC(C3)CC2C4)CC1 (stereo not given)	-1	1	-5	4	-2	8	.
COc1cc2c(C#N)c(N3CCc4ccccc4C3)nc(N)c2c(N)n1	-6	15	8	-2	39*	49*	54*
CCC[C@@H](CN1CCC[C@H]1CN1C(N)=NC[C@H]1C(C)C)N1C[C@@H]([C@H](C)CC)N(CCCC2CCCC2)C1=N	.	.	.	.	.	59*	54*
O=C1CCN(S(=O)(=O)c2ccc(Cl)cc2)CCN1	3	7	-6	0	-1	-4	.
CC(=O)N1CCN(c2ccc(NC(=O)COc3ccc(Cl)cc3Cl)cc2)CC1	11	4	-4	1	1	53*	54*
CC(C)(CNC(=O)c1cc([N+](=O)[O-])ccc1N1CCC(Cc2ccccc2)CC1)N1CCOCC1	-2	.	.	-3	17	45*	35
O=C(O)CCC(=O)N1CCN(c2ccccn2)CC1	4	-2	-1	1	-3	44*	3
Nc1nc(SCC(=O)c2ccc(Br)s2)n[nH]1	-3	6	0	-4	1	52*	29
CCOC(=O)c1sc(N)c(C(=O)OC)c1C	6	-1	-1	6	2	-3	.
Cc1ccc(C(=O)Oc2coc(CSc3nnc(NC(=O)c4cccs4)s3)cc2=O)cc1	0	-2	3	-2	1	76*	85*
Clc1ccc(CNc2ccc(N3CCN(Cc4ccccc4)CC3)cc2)cc1	6	7	6	0	1	48*	49*
O=C(NCCCN1CCN(c2cccc(Cl)c2)CC1)c1ccc(N2CCCC2=O)cc1	5	-3	5	-1	-5	-6	.
O=C(NC1CC(=O)N(c2ccc(Cl)cc2)C1)N1CCN(C(=O)c2ccco2)CC1 (stereo not given)	3	-3	6	-2	-1	-3	.
COC(=O)N1C(=O)[C@](c2ccsc2)(C(C)C)N1C(=O)OC	-5	-1	-3	0	25	4	.
Cc1ccc(S(=O)(=O)c2c(N)n(CCCN(C)C)c3nc4ccccc4nc23)cc1	-1	1	-8	2	0	-3	.
Cc1cccc(OCC(=O)Nc2ccc(N3CCN(C(=O)c4ccco4)CC3)cc2)c1C	2	0	12	1	0	48*	47*
COC(=O)c1c(N)n(CCCN2CCOCC2)c2nc3ccccc3nc12	1	-1	6	-2	0	9	.
Nc1c(C(=O)NCc2ccccc2)c2nc3ccccc3nc2n1CCCN1CCOCC1	-8	3	-3	-6	13	45*	41
Cc1cc(F)ccc1NC(=O)Cn1c(C)csc1=O	-1	.	.	3	-3	-2	.
Cc1nc2nc(SCC(=O)NCCCN3CCCCC3)nn2c(C)c1Cc1ccccc1	2	4	-2	4	0	15	.
CN(C)c1ccc(CNc2ccc3c(c2)ncn3C(C)(C)C)cc1	-1	2	11	-1	0	43*	28
COc1ccc(COc2ccc3c(C)cc(=O)oc3c2)cc1	14	-3	1	4	10	29	.
CCC(=O)[C@@]1(C)[C@H](C)C[C@H]2[C@@H]3CCC4=CC(=O)C=C[C@]4(C)[C@H]3[C@@H](O)C[C@@]21C	5	-5	0	0	1	7	.
CC1CC(C)CN(C(=O)c2ccc3c(c2NCCO)C(=O)c2ccccc2C3=O)C1 (stereo not given)	5	6	2	0	7	56*	58*
SMILES	LYPLA2 inh	Fam108B inh	GSTO1 counter	LYPLA1 inh	PME-1 inh	PREPL inhibitor	PREPL inh cf
CC(=O)NCCc1nc2cc(NC(=O)c3ccccc3C)ccc2n1C	5	-1	6	7	0	11	.
COC(=O)c1ccccc1-c1ccc(/C=N/NC(N)=O)o1	-3	5	4	0	0	0	.
CCCn1cnc2cc(NCc3ccc(Br)cc3)ccc21	3	0	-3	0	7	49*	46*
O=C(C1=C[C@@H](c2ccccc2)C[C@@H](OCc2ccc(CO)cc2)O1)N1CCN(Cc2ccc3c(c2)OCO3)CC1	-1	4	0	2	4	51*	56*
O=C(C[C@@H]1C/C=C\C[C@@H](Cc2ccc(F)cc2)C(=O)OC[C@H]2CCCN2C1=O)N[C@H](CO)Cc1ccccc1	.	.	.	.	.	45*	47*
O=C(CSc1nc2ccc(NC(=O)c3ccccc3C(=O)O)cc2s1)Nc1ccc(F)c([N+](=O)[O-])c1	-2	2	17	-6	24	51*	14
CC(C)(C)CC(=O)NCc1ccc(F)cc1	0	2	8	-1	-3	17	.
O=C(OCc1c(-c2ccccc2)ncc2ccccc12)c1ccco1	.	.	.	.	.	1	.
O=C(CCn1c(=O)oc2cc(Cl)ccc21)Nc1ccc(O)cc1	3	-2	7	2	-1	2	.
CC(C)(C)[C@@H]1COC(=O)[C@@H](Cc2ccc(F)cc2)CC/C=C\C[C@@H](CC(=O)N(CCO)Cc2ccccc2)C(=O)N1	.	.	.	.	.	55*	50*
CC[C@@H](C)[C@@H]1CN([C@@H](CN2CCC[C@H]2CN2C(N)=NC[C@@H]2Cc2ccccc2)C(C)C)C(=N)N1CCCC1CCCC1	.	.	.	.	.	56*	50*
COC(=O)c1sc2nc(C)cc(C)c2c1N	-2	0	5	-3	-1	-1	.
CN(C)CCN1C(=O)C(O)=C(C(=O)c2cc3ccccc3o2)C1c1ccccn1 (stereo not given)	3	1	0	3	7	26	.
Cc1ccc(S(=O)(=O)N2CCC(C(=O)OC(C)C(=O)NC(N)=O)CC2)cc1C (stereo not given)	3	2	-3	-3	-1	14	.
O=C(NCCC1CCCCN1S(=O)(=O)c1cccs1)C(=O)Nc1cccc(F)c1 (stereo not given)	-1	-4	-3	-1	-3	-12	.
Oc1c(CN2CCOCC2)cc(COCc2ccccc2)c2cccnc12	3	1	-12	-1	1	56*	65*
C(=N\Nc1ncnc2ccccc12)/c1ccccc1	-2	2	4	0	10	45*	21
COc1ccc(C(=O)NNC(=O)C23CC4CC(CC(C4)C2)C3)cc1OC	6	.	.	1	-1	3	.
COc1ccc(CCn2c(Br)nc3c2c(=O)[nH]c(=O)n3C)cc1	-6	-3	8	-6	-7	2	.
NC(=O)C1CCN(C(=O)c2ccc([N+](=O)[O-])cc2NC(=O)c2cccs2)CC1	-3	1	-7	0	3	4	.

Compound activity (PubChem BioAssay)
